# MOR-DOR ag = OPRM1-OPRD1 heterodimerization agonism; cells, luminescence; activation, % at 9.3 µM; actives 0.3% (n = 340,000); in the data active means activation above about 18%;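 further: 0% = vehicle-treated cells and 100% = reference agonist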
# HTR5A inv ag = HTR5A inverse agonism, opioid heterodimer counter-screen. P47898. HTR5A cell line, luminescence. inhibition, % at 9.3 µM. actives 0.083% (n = 340,000); in the data active means inhibition mostly above about 23%, no sharp cut-off; inactive means mostly below about 18%;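 further: 0% = cells with DMSO and 100% = no-cell wells with DMSO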
# Target sequence (P47898 whole entry, looked up): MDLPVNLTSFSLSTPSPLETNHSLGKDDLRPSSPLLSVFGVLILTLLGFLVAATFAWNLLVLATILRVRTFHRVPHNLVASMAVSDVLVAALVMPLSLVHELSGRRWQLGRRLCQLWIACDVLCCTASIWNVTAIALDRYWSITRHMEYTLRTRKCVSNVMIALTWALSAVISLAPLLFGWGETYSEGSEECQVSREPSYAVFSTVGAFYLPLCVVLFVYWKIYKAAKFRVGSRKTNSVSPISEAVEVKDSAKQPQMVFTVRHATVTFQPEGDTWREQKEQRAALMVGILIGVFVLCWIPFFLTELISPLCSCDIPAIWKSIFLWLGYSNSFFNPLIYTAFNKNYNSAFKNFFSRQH
# HTR5A ag ctr = activates human HTR5A in OPRM1-OPRD1 agonist counter-screen. actives 0.61% (n = 340,000). activation, % at 9.3 µM. P47898. HTR5A agonist assay, luminescence, cell-based. AID 504692; in the data active means activation mostly above about 9.5%, no sharp cut-off; inactive means mostly below about 7.6%;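 further: 0% = cells with vehicle only and 100% = reference agonist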
# MOR-DOR inv ag = mu-delta opioid heterodimer inverse agonism; inhibition, % at 9.3 µM; cell-based MOR-DOR heterodimer luminescence; actives 0.21% (n = 340,000); P35372+P41143; in the data active means inhibition above about 22%, passing the limit was not always enough;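 further: 0% = cells with DMSO and 100% = wells without cells with DMSO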
# OPRM1-D1 inv cf = confirmation of human OPRM1-OPRD1 heterodimerization inverse agonists. shares compounds with MOR-DOR inv ag. cells expressing OPRM1/OPRD1 heterodimer, luminescence. inhibition, % at 9.3 µM. actives 20% (n = 580). AID 504900; in the data active means inhibition above about 32%;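 further: 0% = cells with DMSO and 100% = wells lacking cells with DMSO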
# HTR5A inv count = inverse agonist of human HTR5A in OPRM1-OPRD1 counter-screen. AID 504914. HTR5A-expressing cells, luminescence, inverse agonism. shares compounds with MOR-DOR inv ag. inhibition, % at 9.3 µM. 580 tested, under 10 active; call rule not given here;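 further: 0% = cells with DMSO and 100% = no-cell wells with DMSO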
# Starred values were filed as active, the others as inactive; i = inactive; · = not tested or not shown. Rows were chosen to be rich in hits. Some 1.1% of all compounds tested hit in one or more screens of this group.
SMILES,MOR-DOR ag,HTR5A inv ag,HTR5A ag ctr,MOR-DOR inv ag,OPRM1-D1 inv cf,HTR5A inv count
Cc1ccc(OCc2cc(C(=O)N(C)CCc3nc4ccccc4[nH]3)no2)cc1C,0,-9,0,2,·,·
Cn1nnc2cc(C(=O)N3CCN(c4ccccn4)CC3)ccc21,2,-28,4,-18,·,·
O=C(CN(Cc1ccccc1)C(=O)CCC(=O)Nc1nccs1)NCC1CCCO1 (stereo not given),1,-23,8,-11,·,·
Cc1c(OCC(=O)NCc2cccnc2)ccc2c3c(c(=O)oc12)CCC3,-4,13,2,22,·,·
COc1ccc(N(/N=C2\Sc3ccccc3C2=O)C(C)=O)cc1,-11,23,-9,70*,-26,5
CN(C)c1nc(=NCc2cccs2)ss1,-12,2,-1,59*,30,20
CC(C)(C)NC(=O)NC(=O)COC(=O)CNS(=O)(=O)c1ccc(Br)cc1Cl,1,-25,0,-4,·,·
Cc1cccc(OCCN2C(=O)c3ccccc3C2=O)c1,3,-22,2,-16,·,·
O=c1c2cc(Br)ccc2[nH]c(=S)n1Cc1ccccn1,-11,2,-1,64*,-93,-20
O=C(Nc1nnc(SCc2ccc(Cl)cc2)s1)C1CC(=O)N(Cc2ccccc2)C1 (stereo not given),3,-5,-2,-22,·,·
COc1ccccc1N(/N=C1\Sc2ccccc2C1=O)C(C)=O,-15,17,-9,75*,-18,-6
Fc1ccccc1NC(=S)NNc1ncc(C(F)(F)F)cc1Cl,-8,16,-8,44*,-59,-2
O=C(COC(=O)c1ncc(Cl)c(Cl)c1Cl)NC1CCCCCC1,0,-4,0,0,·,·
Cc1cc(C)c(S(=O)(=O)N2CCN(C(=O)c3ccc(-n4nc(C)c(Cl)c4C)cc3)CC2)c(C)c1,1,5,-4,-3,·,·
CC(C)(C)c1nnc(NC(=S)Nc2ccccc2)s1,-7,11,-4,38*,-17,6
COc1cc(OC)cc(C(=O)NC(C(=O)NNC(=O)c2ccc(C)cc2)C(C)C)c1 (stereo not given),-3,-4,2,11,·,·
CC1CCN(C(=O)CN2C(=O)C(=O)c3ccccc32)CC1,-5,1,0,29*,13,5
Cc1ccc2c(c1)C(=O)C(=O)N2CC(=O)Nc1ccc(N2CCOCC2)cc1,-6,8,-3,32*,37*,2
COc1ccc(C2=NN(CN3C(=O)C(=O)c4ccccc43)C(c3ccc(OC)cc3)C2)cc1 (stereo not given),-6,27,-9,44*,i,1
COc1ccccc1C(=O)Nc1cccc2c1CCCC2,0,-24,7,-2,·,·
CCOc1ccccc1N1CCN(Cc2cccc(OC)c2OC)CC1,-1,-3,1,4,·,·
O=C(N/N=C/c1cccc2cccnc12)c1ccccc1O,-7,18,-5,36*,7,-3
Cc1ccc2cc(C=O)c(N3CCOCC3)nc2c1C,-8,10,-3,36*,-74,-2
O=C(CCn1cccn1)Nc1ccc(-c2ccno2)cc1,-2,13,1,10,·,·
CC(C)(C)NC(=O)CN(Cc1cccs1)C(=O)CN1C(=O)C(=O)c2ccccc21,-6,-16,6,33*,24,14
SMILES,MOR-DOR ag,HTR5A inv ag,HTR5A ag ctr,MOR-DOR inv ag,OPRM1-D1 inv cf,HTR5A inv count
CCOC(=O)C1CCN(S(=O)(=O)c2cc(C(=O)OC)n(C)c2)CC1,0,-28,10,0,·,·
CCCCCn1nnc2c(=O)oc3ccccc3c21,5,10,-4,-37,·,·
COc1cc(C(=O)N2CCc3ccccc32)c([N+](=O)[O-])cc1OC,3,-5,2,-13,·,·
CC(C)C1OC2c3cccc4cccc(c34)C2N1c1ccccc1 (stereo not given),-13,-5,-7,65*,1,0
CCOC(=O)c1sc(NC(=O)c2cc(-c3ccccc3C)nc3ccccc23)c(C#N)c1C,-1,-4,2,4,·,·
CC(C)C(=O)NCCc1c[nH]c2ccccc12,-3,-68,0,11,·,·
Cc1nn(CCC(=O)NNC(=S)Nc2ccccc2)c(C)c1Br,-6,23,1,30*,-156,-10
O=C1C(=O)N(Cc2cccc([N+](=O)[O-])c2)c2ccccc21,-10,17,1,52*,17,13
CN1C(=O)C(O)(C2COC(C)(C)CC2=O)c2cc(Br)ccc21 (stereo not given),-19,7,-7,81*,69*,-5
Cc1sc2ncn(CC(=O)NCC(=O)N3CCN(c4ccccc4F)CC3)c(=O)c2c1C,-3,-4,-1,16,·,·
CC(C)c1ccc(CNc2ncccn2)cc1,-1,-6,1,5,·,·
O=C(OCc1c(Cl)cccc1Cl)c1ccncc1,-2,-14,-2,12,·,·
CC(C)n1cc(C#N)c(N)n1,1,15,-4,-6,·,·
CCOCCCNC(=O)/C(C#N)=C/c1cc(OC)c(O)c([N+](=O)[O-])c1,-5,11,-4,30*,-30,11
CCCCC(=O)NC(=S)Nc1nnn(CCC)n1,-8,30,-7,37*,22,-7
CC1C(=O)C(C)(C)C(=O)OC1c1ccc([N+](=O)[O-])cc1 (stereo not given),-1,5,-2,4,·,·
CC1CCN(C(=O)CN2C(=O)c3cccc4cccc(c34)C2=O)CC1,-2,24,-2,8,·,·
CN(C)c1ccc(CC(=O)c2nc3ccccc3s2)cc1,-3,7,-3,24*,7,-18
CN(C)c1ccc(N=Nc2nc3ccccc3n2C)cc1,-3,39,-10,15,·,·
Cc1ccc(C(=O)COC(=O)c2ccncc2)cc1[N+](=O)[O-],-9,20,-3,49*,29,15
CCCCC/C=C/C1=CC(=O)C[C@H](c2ccc(OC)c(OC)c2)C1,3,-6,2,-13,·,·
COc1cccc(NC(=O)CSCC(=O)Nc2ccccc2)c1,-2,-6,-3,8,·,·
COc1ccc(NC(=O)/C(Cl)=C(/Cl)S(=O)Cc2ccc(Cl)cc2)cn1 (stereo not given),-8,11,-4,41*,-13,14
CCOC(=O)C1CCN(C(=O)C2CCN(C(=O)c3ccc([N+](=O)[O-])cc3)CC2)CC1,-5,-13,6,26,·,·
Cc1nn(CCC(=O)NNC(=S)NCC(C)C)c(C)c1Br,-15,37,-11,75*,-33,-10
CC1CCCN(c2ccc(/C=C(\C#N)c3nn(-c4ccccc4)c(N)c3C#N)cc2[N+](=O)[O-])C1 (stereo not given),-5,-1,-2,29*,-256,-29
O=C(O)CCN1C(=O)c2ccc(NC(=O)COc3ccccc3)cc2C1=O,0,-25,5,1,·,·

# Bioassay records from PubChem BioAssay.
